Measurements published in PubChem BioAssay AID449762 (Southern Research Specialized Biocontainment Screening …, 2010).
The whole screen tested about 330,000 compounds, of which about 1,900 (0.58%) were called active. Inconclusive results (about 4%) are left out. Rule as the data show it: inconclusive = inhibition above about 70% without an active follow-up result; inactive = below that. These entries were drawn from the full list. Measured potencies and affinities stand elsewhere.

Assay: M. tuberculosis growth inhibition, HTS (AID 449762);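 also: bacterial growth assessed after seven days of incubation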
Conditions: M. tuberculosis H37Rv growth inhibition, 7H9 media; at 25 µM; hits give high values

Row | Compound | inhibition
1 | CSCC[C@H](NC(=O)c1cccc(S(=O)(=O)N2CCN(C)CC2)c1)c1nc2ccccc2[nH]1 | -7.51% (inactive)
2 | CC(C(=O)Nc1ccc2c(c1)OCCO2)n1nnc(-c2ccccc2)n1 (stereo not given) | 0.15% (inactive)
3 | Cc1nc(C)c(CCNC(=O)c2ccccc2Br)s1 | -5.7% (inactive)
4 | Cc1ccc(NC(=S)N/N=C2\CCCCC2C)cc1 (stereo not given) | 5.06% (inactive)
5 | CC1CCCC/C1=N\NC(=S)Nc1ccccc1 (stereo not given) | 0.51% (inactive)
6 | O=C(CC(=O)NN=C1CCCC1)NCCc1ccccc1 | 4.48% (inactive)
7 | O=C(NCCc1ccccc1)C(=O)NN=C1CCCC1 | -3.67% (inactive)
8 | S=C(NC1CCCCC1)N1CCN(Cc2ccccc2)CC1 | -15.7% (inactive)
9 | S=C(Nc1ccccc1)NC1CCN(Cc2ccccc2)CC1 | -9.83% (inactive)
10 | Cc1cccc(C)c1NC(=S)NCCc1ccccn1 | 3.14% (inactive)
11 | CC1(C)C[C@H](O)[C@@]23C[C@@H](OC2=O)[C@]2(C)C(=CCC4[C@@]5(C)CC[C@H](O)C(C)(C)C5CC[C@]42C)[C@@H]3C1 (stereo not given in full) | 3.65% (inactive)
12 | CCOC(=O)c1cc(CC)sc1NC(=O)COC(=O)C1CCC1 | -15.8% (inactive)
13 | Cc1cccc(C)c1NC(=O)CN1N=NC2C(=O)N(c3cccc(Cl)c3)C(=O)C21 (stereo not given) | 2.55% (inactive)
14 | CN(C)S(=O)(=O)c1cccc(NC(=O)CSc2nc3ccccc3[nH]2)c1 | -2.08% (inactive)
15 | O=C(Nc1nnc(C2CC2)s1)c1cncc(Br)c1 | 5.39% (inactive)
16 | COc1ccc(CNC(=O)C(=O)NCCC2CCCCN2S(=O)(=O)c2cccs2)cc1 (stereo not given) | 5.17% (inactive)
17 | COc1ccc(CCNC(=O)C(=O)NCC2OCCN2S(=O)(=O)c2ccc(C)cc2)cc1OC (stereo not given) | -6.63% (inactive)
18 | Cc1ccc(NC(=O)N2CCCC2C(=O)NCC2CCCCC2)cc1 (stereo not given) | 5.67% (inactive)
19 | Cc1cc(C(=O)N/N=C/c2ccc(-c3ccc(C)c(Cl)c3)o2)n[nH]1 | 42.8% (inactive)
20 | Clc1ccc(Cl)c(-c2ccc(/C=N/c3ncn[nH]3)o2)c1 | 8.33% (inactive)
21 | Cc1ccc(/C=N/n2c(COc3ccccc3)n[nH]c2=S)cc1 | 6.13% (inactive)
22 | Cc1ccc(NC(=O)COC(=O)Cc2c[nH]c3ccccc23)cc1C | -4.13% (inactive)
23 | O=C(COC(=O)CCc1c[nH]c2ccccc12)Nc1ccc([N+](=O)[O-])cc1 | 2.33% (inactive)
24 | COc1cc(/C=C/C(=O)OCC(=O)NCCC2=CCCCC2)cc(OC)c1OC | 2.02% (inactive)

Row | Compound | inhibition
25 | Cc1ccccc1NS(=O)(=O)c1ccc(C(=O)N2CCN(c3ccccc3O)CC2)cc1 | 4.31% (inactive)
26 | Cc1cccc(NS(=O)(=O)c2ccc(C(=O)N3CCCC3)cc2)c1C | -8.71% (inactive)
27 | OC(COCc1ccc(Cl)cc1)CN1CCCCC1 (stereo not given) | 1.29% (inactive)
28 | C=CCNC(=O)/C(C#N)=C\c1cc(Cl)c(OCC)c(OC)c1 | 7.41% (inactive)
29 | COc1cccc(CN(C)C(=O)CSCC(=O)Nc2cccc(C)c2)c1OC | -5.41% (inactive)
30 | CC(C)C(=O)N=c1sc2cc(F)cc(F)c2n1C | -9.4% (inactive)
31 | O=C(NCC1CC1)c1ccc(Nc2nc3ccc(Br)cc3[nH]2)cc1 | -0.43% (inactive)
32 | O=C(NCc1cccs1)c1cccc(Nc2nc3ccc(Br)cc3[nH]2)c1 | -11% (inactive)
33 | CC(=O)Oc1ccc(-c2cccc(C(=O)NCCO)c2)cc1 | -0.93% (inactive)
34 | O=S(=O)(NC1CCCCC1Nc1ccccc1)c1ccccc1 (stereo not given) | -7.27% (inactive)
35 | O=C(CN(c1ccc(F)cc1)S(=O)(=O)c1ccc2c(c1)OCCO2)N1CCOCC1 | 1.58% (inactive)
36 | CCCCCC(=O)NCc1c(C(F)(F)F)nn(C)c1N1CCOCC1 | -1.96% (inactive)
37 | O=C(C[N+]12CCN(CC1)CC2)NCCc1ccc(Cl)cc1Cl | -3.14% (inactive)
38 | O=C(CN1CCNC(=O)C1)NCCc1ccc(Cl)cc1Cl | -0.1% (inactive)
39 | COc1ccc(OC)c(NC(=O)c2cccnc2Sc2cc(C)ccc2C)c1 | 8.29% (inactive)
40 | CC(C)(C)c1ccccc1OCCOCCNCc1ccccc1 | 2.6% (inactive)
41 | Cc1ccc(S(=O)(=O)n2ccc3c(OCCOCCSCC(NC(=O)OC(C)(C)C)C(=O)O)cccc32)cc1 (stereo not given) | 0.6% (inactive)
42 | O=C(CSc1nc2ccccc2[nH]1)Nc1ccc2[nH]c(=O)[nH]c2c1 | 8.79% (inactive)
43 | CC(=O)Nc1ccc(NC(=O)CSc2ncnc3sc(C)c(C)c23)cc1 | -0.3% (inactive)
44 | CNc1nc(-c2ccc3c(c2)CCN3C(=O)c2ccccc2F)c(C)s1 | 9.7% (inactive)
45 | O=C1/C(=C/c2ccccn2)SC(=S)N1NS(=O)(=O)c1ccccc1 | 5.72% (inactive)
46 | CCC(=O)NCCCCCCNC(=O)CC | 0.18% (inactive)
47 | CCC(=O)NCCCCCCCCCNC(=O)CC | -4.93% (inactive)
48 | C=CCn1c(SCC(=O)Nc2ccccc2F)nnc1C(C)NC(=O)c1ccccc1F (stereo not given) | -12.4% (inactive)

Row | Compound | inhibition
49 | Cc1ccc(-c2c(C)n([O-])c3c([n+]2=O)CCCCC3)cc1 | -3.38% (inactive)
50 | CCCCSc1nnc([C@H](CC(C)C)NC(=O)OC(C)(C)C)o1 | -2.58% (inactive)
51 | CC(C)C[C@H](NC(=O)OC(C)(C)C)c1nnc(SCc2ccccc2)o1 | -3.57% (inactive)
52 | COc1ccc(C)cc1S(=O)(=O)NCc1cccs1 | 1.39% (inactive)
53 | O=C(NCCc1ccc(Cl)cc1)c1ccc(OCC2CCCO2)cc1 (stereo not given) | 5.17% (inactive)
54 | O=C(NC1CCCCC1)N1CCN(Cc2nc3ccccc3c(=O)[nH]2)CC1 | -4.69% (inactive)
55 | CC(=O)Nc1ccc(NC(=S)NC(=O)C2CCCC2)cc1 | -8.34% (inactive)
56 | COc1ccc(NC(=S)NC(=O)C2CCC2)cc1 | -0.22% (inactive)
57 | Cn1nc(C(F)(F)F)c(C(=O)Nc2ccc(F)cc2F)c1Sc1ccc(Cl)cc1 | -9.99% (inactive)
58 | COc1ccc(-c2ccc3oc(-c4ccsc4)cc(=O)c3c2)cc1F | -0.47% (inactive)
59 | COc1cc(-c2ccc3oc(-c4ccsc4)cc3c2)cc(OC)c1OC | 0.64% (inactive)
60 | O=C1c2ccccc2C(=O)N1CCc1csc(-c2cccc(F)c2)n1 | 3.85% (inactive)
61 | COC(=O)CC1C(=O)NCCN1C(=O)c1ccccc1 (stereo not given) | -6.14% (inactive)
62 | Brc1ccc2nc(N3CCN(c4ccccc4)CC3)sc2c1 | -4.96% (inactive)
63 | Brc1cccc2sc(N3CCCC3)nc12 | 6.95% (inactive)
64 | COc1ccc(C(=O)Nc2ccccc2C(=O)NCCN2CCOCC2)cc1OC | 4.9% (inactive)
65 | O=C(COC(=O)c1ccc2c(c1)OCCO2)Nc1cccc(S(=O)(=O)N2CCOCC2)c1 | 9.61% (inactive)
66 | COc1ccccc1C(=O)NCc1ccccc1 | 10.8% (inactive)
67 | COCCNC(=S)N/N=C(\C)c1ccccc1OC | -6.36% (inactive)
68 | C/C(=N\NC(=S)NCc1ccccc1)c1ccc(Br)cc1 | 6.33% (inactive)
69 | COc1ccccc1C(=O)NNC(=O)CCC(=O)NCc1ccccc1 | -3.02% (inactive)
70 | CSc1ccccc1NC(=O)Nc1cccc(F)c1 | 1.3% (inactive)
71 | CC(C)(C)N(Cc1ccccc1)C(=O)COC(=O)CNC(=O)c1ccco1 | 5.79% (inactive)
72 | CC(C)C(NC(=O)c1cccs1)C(=O)NC1=NCCS1 (stereo not given) | -3.72% (inactive)

Row | Compound | inhibition
73 | COc1cc(OC)cc(C(=O)N[C@H](C(=O)Nc2nc3ccc(S(C)(=O)=O)cc3s2)C(C)C)c1 | 10.5% (inactive)
74 | CCOC(=O)c1sc(NC(=O)c2cc3ccccc3o2)nc1C | 3.64% (inactive)
75 | CCOC(=O)c1csc(NC(=O)c2cc(=O)c3ccccc3o2)n1 | -0.69% (inactive)
76 | COc1cc(/C=N/Nc2nc(Nc3ccccc3)nc(-n3nc(C)cc3C)n2)cc(OC)c1OC | 10.6% (inactive)
77 | COc1cccc(/C=N/Nc2nc(N3CCCC3)nc(N3CCCC3)n2)c1O | 3.67% (inactive)
78 | COc1ccc(NC(=S)N2CCC(N(C)CCN3CCOCC3)CC2)cc1 | 2.62% (inactive)
79 | COc1ccccc1C(=O)NCCC(=O)N1CCN(c2ccccc2O)CC1 | 1.15% (inactive)
80 | COc1ccc(-c2csc3nc(-c4ccccc4F)oc(=O)c23)cc1 | -1.39% (inactive)
81 | COc1ccc(-c2csc3ncnc(N4CCN(c5ccccc5Cl)CC4)c23)cc1 | 50.3% (inactive)
82 | COc1ccc(-c2nc3scc(-c4ccc(OC)c(OC)c4)c3c(=O)o2)cc1 | 11.9% (inactive)
83 | CCOc1ccccc1N1CCN(c2ncnc3scc(-c4ccc(OC)cc4)c23)CC1 | -0.51% (inactive)
84 | CCN(CC)c1ccc(C2C(C(C)=O)C(=O)CC(C)(O)C2C(C)=O)cc1 (stereo not given) | -4.35% (inactive)
85 | C1CN(c2nc3nonc3nc2N2C[C@H]3CC[C@H]2C3)CCS1 | -11% (inactive)
86 | CCNC(=S)N(CCc1c(C)[nH]c2ccccc12)Cc1cccnc1 | -3.56% (inactive)
87 | CN1CCN(C(=O)CCN2C(=O)/C(=C\c3ccccc3F)SC2=S)CC1 | -5.52% (inactive)
88 | COc1ccc(C#Cc2c(-c3ccccc3)n(C)c3ccccc23)cc1 | 6.76% (inactive)
89 | COc1ccc(-c2c(C#Cc3ccsc3)c3cc(Br)ccc3n2C)cc1 | 8.44% (inactive)
90 | COc1cc(CNCc2ccccc2)cc(Cl)c1OC | -0.38% (inactive)
91 | COc1cc(CNCCO)cc(Cl)c1OCc1ccccc1Cl | 1.99% (inactive)
92 | CCN(C(=O)c1cnc2scc(C)n2c1=O)c1ccccc1C | -2.4% (inactive)
93 | COc1ccc(NC(=O)CC(Cc2ccc(Cl)cc2)C(=O)O)cc1 (stereo not given) | 1.62% (inactive)
94 | Cc1cccc(C)c1NC(=O)CN(C)C(=O)c1ccccc1Cc1ccccc1 | 2.81% (inactive)
95 | Cc1cc(C)n2nc(SCC(=O)NC(=O)c3ccccc3Cl)nc2n1 | 1.71% (inactive)
